# Test results from PubChem BioAssay AID1508601 (ICCB-Longwood Screening Facility, Harvard Medical School, 2020).
# Screen size: about 5,700 compounds; about 85 (1%) were called active. No stated cut-off is given here; in the data, active means p53-positive nuclei above about 36% (passing the limit was not always enough); inactive means the rest. This excerpt belongs to a sample that is enriched for actives.
# Assays:
# [1] = p53 stabilisation in HPV-positive human cells, imaging, p53-positive nuclei imaging, 24 h, 48 h (AID 1508601); details: 24/48 h
# [2] = target: Cellular tumor antigen p53 (Homo sapiens) (UniProt P04637); test: as above; details: 24/48 h, stronger effect = higher value
# Cellular tumor antigen p53 (Homo sapiens), sequence (P04637 whole entry, looked up): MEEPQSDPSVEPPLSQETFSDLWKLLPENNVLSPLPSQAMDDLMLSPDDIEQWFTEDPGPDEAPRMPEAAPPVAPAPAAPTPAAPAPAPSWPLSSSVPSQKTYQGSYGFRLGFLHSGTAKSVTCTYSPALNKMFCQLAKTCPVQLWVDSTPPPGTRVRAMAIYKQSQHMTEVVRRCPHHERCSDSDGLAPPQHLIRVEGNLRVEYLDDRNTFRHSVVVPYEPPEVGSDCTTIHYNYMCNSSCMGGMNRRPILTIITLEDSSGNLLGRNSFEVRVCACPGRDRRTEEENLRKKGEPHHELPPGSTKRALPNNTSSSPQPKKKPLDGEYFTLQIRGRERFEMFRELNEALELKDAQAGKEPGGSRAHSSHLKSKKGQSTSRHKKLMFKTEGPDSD
# [3] = measured here: cell number at 24 h, concentration not given here
# [4] = measured here: cell number at 48 h, concentration not given here
# [5] = measured here: p53 positive nuclei at 24 h, concentration not given here
# [6] = measured here: cell number at 24 h, Library stock concentration: 80 uM
# [7] = measured here: cell number at 24 h, Library stock concentration: 400 uM
# [8] = measured here: cell number at 24 h, Library stock concentration: 2 mM
# [9] = measured here: cell number at 24 h, Library stock concentration: 3.33 mM
# [10] = measured here: cell number at 24 h, Library stock concentration: 10 mM
# [11] = measured here: cell number at 48 h, Library stock concentration: 80 uM
# [12] = measured here: cell number at 48 h, Library stock concentration: 400 uM
# [13] = measured here: cell number at 48 h, Library stock concentration: 2 mM
# [14] = measured here: cell number at 48 h, Library stock concentration: 3.33 mM
# [15] = measured here: cell number at 48 h, Library stock concentration: 10 mM
# [16] = Library stock concentration: 80 uM
# [17] = Library stock concentration: 400 uM
# [18] = Library stock concentration: 2 mM
# [19] = Library stock concentration: 3.33 mM
# [20] = Library stock concentration: 10 mM
# [21] = measured here: p53 positive nuclei at 24 h, Library stock concentration: 80 uM
# [22] = measured here: p53 positive nuclei at 24 h, Library stock concentration: 400 uM
# [23] = measured here: p53 positive nuclei at 24 h, Library stock concentration: 2 mM
# [24] = measured here: p53 positive nuclei at 24 h, Library stock concentration: 3.33 mM
# [25] = measured here: p53 positive nuclei at 24 h, Library stock concentration: 10 mM
compound,measurement,setting,value
COc1ccc(CNCC2COCCO2)cc1OC (configuration not stated),"nuclei count, normalised",[1]; [3],101%
same,"nuclei count, normalised",[1]; [4],103%
same,"p53-positive nuclei, normalised",[2]; concentration not given here,0.0897% (inactive)
same,"p53-positive nuclei, normalised",[2]; [5],0.164%
O=C(NOCC(O)CO)c1ccc(F)c(F)c1Nc1ccc(I)cc1F (configuration not stated),"nuclei count, normalised",[1]; [6],110%
same,"nuclei count, normalised",[1]; [7],101%
same,"nuclei count, normalised",[1]; [8],91.9%
same,"nuclei count, normalised",[1]; [9],96.8%
same,"nuclei count, normalised",[1]; [10],99.9%
same,"nuclei count, normalised",[1]; [11],106%
same,"nuclei count, normalised",[1]; [12],104%
same,"nuclei count, normalised",[1]; [13],95.8%
same,"nuclei count, normalised",[1]; [14],97.9%
same,"nuclei count, normalised",[1]; [15],95.8%
same,"p53-positive nuclei, normalised",[2]; [16],-0.174% (inactive)
same,"p53-positive nuclei, normalised",[2]; [17],-0.189% (inactive)
same,"p53-positive nuclei, normalised",[2]; [18],0.0424% (inactive)
same,"p53-positive nuclei, normalised",[2]; [19],-0.685% (inactive)
same,"p53-positive nuclei, normalised",[2]; [20],0.268% (inactive)
same,"p53-positive nuclei, normalised",[2]; [21],0.00674%
same,"p53-positive nuclei, normalised",[2]; [22],0.0842%
same,"p53-positive nuclei, normalised",[2]; [23],-0.07%
same,"p53-positive nuclei, normalised",[2]; [24],-0.375%
same,"p53-positive nuclei, normalised",[2]; [25],0.0144%
O=Nc1c(O)[nH]c2c(Cl)c(Cl)ccc12,"nuclei count, normalised",[1]; [6],111%
same,"nuclei count, normalised",[1]; [7],99.5%
same,"nuclei count, normalised",[1]; [8],83.2%
same,"nuclei count, normalised",[1]; [10],73.5%
same,"nuclei count, normalised",[1]; [11],109%
same,"nuclei count, normalised",[1]; [12],99%
same,"nuclei count, normalised",[1]; [13],54.9%
same,"nuclei count, normalised",[1]; [15],33.7%
same,"p53-positive nuclei, normalised",[2]; [16],0.16% (inactive)
same,"p53-positive nuclei, normalised",[2]; [17],-0.101% (inactive)
same,"p53-positive nuclei, normalised",[2]; [18],48.3% (inactive)
same,"p53-positive nuclei, normalised",[2]; [20],84.3% (active)
same,"p53-positive nuclei, normalised",[2]; [21],0.217%
same,"p53-positive nuclei, normalised",[2]; [22],0.0912%
same,"p53-positive nuclei, normalised",[2]; [23],2.93%
same,"p53-positive nuclei, normalised",[2]; [25],8.66%
CC(C)C(=O)Oc1ccc(CO)cc1C(CCN(C(C)C)C(C)C)c1ccccc1 (configuration not stated),"nuclei count, normalised",[1]; [9],113%
same,"nuclei count, normalised",[1]; [14],108%
same,"p53-positive nuclei, normalised",[2]; [19],-0.0601% (inactive)
same,"p53-positive nuclei, normalised",[2]; [24],-0.451%
CCCCC[C@H](O)/C=C/[C@@H]1[C@H](CCCCCCC(=O)O)[C@H](O)C[C@H]1O,"nuclei count, normalised",[1]; [3],103%
same,"nuclei count, normalised",[1]; [4],107%
same,"p53-positive nuclei, normalised",[2]; concentration not given here,-0.142% (inactive)
same,"p53-positive nuclei, normalised",[2]; [5],-0.0664%
O=Nc1c(-c2c(O)[nH]c3cc(Br)ccc23)[nH]c2ccccc12,"nuclei count, normalised",[1]; [6],102%
same,"nuclei count, normalised",[1]; [7],111%
same,"nuclei count, normalised",[1]; [8],106%
same,"nuclei count, normalised",[1]; [9],116%
same,"nuclei count, normalised",[1]; [10],63.9%
same,"nuclei count, normalised",[1]; [3],104%
same,"nuclei count, normalised",[1]; [11],106%
same,"nuclei count, normalised",[1]; [12],106%
same,"nuclei count, normalised",[1]; [13],91.1%
same,"nuclei count, normalised",[1]; [14],101%
same,"nuclei count, normalised",[1]; [15],46.7%
same,"nuclei count, normalised",[1]; [4],113%
same,"p53-positive nuclei, normalised",[2]; [16],-0.018% (inactive)
same,"p53-positive nuclei, normalised",[2]; [17],0.858% (inactive)
same,"p53-positive nuclei, normalised",[2]; [18],4.32% (inactive)
same,"p53-positive nuclei, normalised",[2]; [19],1.69% (inactive)
same,"p53-positive nuclei, normalised",[2]; [20],89.3% (active)
same,"p53-positive nuclei, normalised",[2]; concentration not given here,0.377% (inactive)
same,"p53-positive nuclei, normalised",[2]; [21],-0.0496%
same,"p53-positive nuclei, normalised",[2]; [22],0.519%
same,"p53-positive nuclei, normalised",[2]; [23],1.14%
same,"p53-positive nuclei, normalised",[2]; [24],0.53%
same,"p53-positive nuclei, normalised",[2]; [25],71.9%
same,"p53-positive nuclei, normalised",[2]; [5],0.0936%
